# In PubChem BioAssay AID1159614 (National Center for Advancing Translational Sciences (NCATS), 2016):
# Screen size: about 45,000 compounds; about 65 (0.1%) were called active. What follows is part of a selection rich in actives, with near analogues and random picks from the rest. Unmarked numbers belong to inactive results. The call rests on the fitted dose curve; in most records, active means well fitted activation curve with a large enough effect; inconclusive means small, poorly fitted or top-dose-only effect; inactive means no such curve, though single readings can be large or run the other way.
# Target: Galactocerebrosidase (Homo sapiens) (UniProt P54803)
# Test: A Novel Cell-Based Assay to Identify Small Molecules for B -Galactocerebrosidase; further: 0% is about no effect; nearly all actives have a fitted effect of over 65% in size
# Conditions: 145M-Twi-hGALC-G270D cells (Twitcher mouse brain line with human GALC G270D), HMU-beta-Gal fluorescence, 48 h; series mostly up to 57.5 µM; activation: at the top concentration
# Text: Lysosomal storage diseases (LSDs) are caused by genetic mutations in genes encoding proteins important for normal lysosomal function. Globoid cell leukodystrophy (GLD), mostly known as Krabbe disease, is a prototype of the neurological LSDs caused by deficiency of beta-galactocerebrosidase (GALC). In brain specimens of GLD patients, psychosine levels are substantially elevated. At elevated concentrations, psychosine becomes cytotoxic to neuronal cells, particularly to oligodendrocytes (OLG), neural cells responsible for myelin formation. Therefore, the biochemical disturbances in GLD are manifested by different degrees of brain demyelination resulting in a broad spectrum of neurological manifestations. Most of the FDA-approved therapies are based on enzyme replacement therapeutic (ERT) agents, which treat non-neurological symptoms of Gaucher disease, Fabry disease, few mucopolysaccharidoses and Pompe disease. Unfortunately, in GLD, a primarily neurological LSD, ERT agents, as large molecular weight molecules unable to cross the blood-brain barrier, which makes this an inefficacious therapeutic approach. In GLD, increasing the residual GALC activity just above the critical threshold (~10% of wild type enzymatic activity), the cytotoxic levels of psychosine will be reduced, avoiding the OLGs apoptosis and the subsequent demyelination process. This will translate in disease stabilization and amelioration of GLD patient symptoms.
# A cell-based assay in 1,536-well plate format was developed to implement a quantitative high-throughput screening (qHTS) assay using GLD-disease relevant cells to identify small molecules that produce enhancements of the residual enzymatic activity levels of mutants GALC found and prevalent in GLD patients. Compounds that are active may therefore have some therapeutic application for GLD. After the treatment of live cells for a determined period, using a fluorescent GALC specific substrate, the mutant residual GALC activity is measured. This cell-based qTHS assay was used to screen part of the MLPCN library for small molecule able to increase the mutant GALC enzymatic activity. In this assay, increased fluorescent signal corresponds to enhanced levels of mutant GALC residual enzymatic activity. Activation is the desired outcome for this assay.
# NIH Chemical Genomics Center [NCGC]
# NIH Molecular Libraries Probe Centers Network [MLPCN]
# Assay Submitter (PI): Gustavo Maegawa MD,PhD, University of Florida, Gainesville, FL
# 2)#Two cell lines were established for the assay: 145M-Twi-hGALC-G270D (brain-derived Twitcher cell line stably expressing human GALC-G270D) and 145M-Twi-hGALC-WT (same 145M-Twi stably expressing human GALC wild type). The Twitcher is the murine C57B/6 model for GLD with naturally occurring homozygous nonsense GALC mutation. The 145M-Twi cell line was established at Maegawa lab (Ribbens J et al 2014).
# a.#Media: DMEM/F12 (1:1) with 10% fetal bovine-serum (FBS) with penicillin/streptomycin (PS-1X - 100 I.U./mL of penicillin+100 ug/mL of streptomycin).
# b.#The 6-Hexadecanoylamino-4-methylumbelliferyl-b-D-galactoside (HMU-B-gal) substrate was prepared as per Wiederschain et al 1992. Using 20-mL borosilicate tubes, 2.20 mg of HMU-b-Gal was added in each tube to prepare substrate-film with a final air-nitrogen stream evaporation to remove all diluent solvents.
# c.#The HMUb-Gal substrate buffer consists of 0.2 M Na2HPO4 (sodium phosphate dibasic)/ 0.1 M Citric Acid with the pH adjusted to 5.2 using HCl. Sodium Azide at 0.02% and Sodium Taurocholate (NaTC) at 1 mg/mL were added to this substrate buffer.
# d.#The HMU-b-Gal stopping buffer consist of 0.5 M NaHCO3 (sodium bicarbonate) /0.5 M Na2CO3 (sodium carbonate). […] Triton X-100 at 0.25% was added.
# 4)#Preparation of HMU-b-Gal substrate tubes
# Adding 18.6 mL of the HMUb-Gal substrate buffer to each 20-mL tube (2.20 mg of HMU-b-Gal) will reach a concentration of 0.2 mM. Vortex well the tube until the solution is fully homogenized (clear cloudy solution). […]
# Chain of Galactocerebrosidase (Homo sapiens) (P54803 whole entry G286D): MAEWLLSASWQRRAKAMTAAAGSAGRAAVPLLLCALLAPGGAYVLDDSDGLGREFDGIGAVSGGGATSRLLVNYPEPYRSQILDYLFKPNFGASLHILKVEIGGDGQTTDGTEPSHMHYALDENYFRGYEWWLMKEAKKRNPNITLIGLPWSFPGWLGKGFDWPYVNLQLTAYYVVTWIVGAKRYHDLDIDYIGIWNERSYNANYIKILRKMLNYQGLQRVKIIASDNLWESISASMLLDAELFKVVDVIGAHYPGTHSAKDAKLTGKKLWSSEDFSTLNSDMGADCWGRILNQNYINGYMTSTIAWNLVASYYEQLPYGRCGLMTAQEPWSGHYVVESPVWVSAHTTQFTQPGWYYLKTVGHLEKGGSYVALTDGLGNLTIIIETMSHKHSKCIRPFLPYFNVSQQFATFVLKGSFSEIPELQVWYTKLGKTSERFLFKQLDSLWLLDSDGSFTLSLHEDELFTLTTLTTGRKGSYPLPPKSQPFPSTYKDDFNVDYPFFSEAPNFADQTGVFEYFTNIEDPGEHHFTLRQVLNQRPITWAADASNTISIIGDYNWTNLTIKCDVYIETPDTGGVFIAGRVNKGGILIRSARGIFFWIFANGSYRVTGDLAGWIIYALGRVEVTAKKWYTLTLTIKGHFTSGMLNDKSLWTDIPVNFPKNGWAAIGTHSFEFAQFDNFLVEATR
row,Compound,activation [%]
1,Cc1cccc(Nc2cc(C)nc(-n3nc(C)cc3C)n2)c1,-8.54
2,COc1ccc(OCC(=O)Nc2cccc(C(=O)OCc3cc(=O)n4nc(C)sc4n3)c2)cc1,0.413
3,COc1ccc(C2Sc3ccccc3NC3=C2C(=O)c2ccccc23)c(OC)c1OC (stereo unspecified),-16.7
4,Cc1cccc(NC(=O)Cn2c(C(F)(F)F)nc3ccccc32)c1C,5.17
5,Cc1ccc(CCNC(=O)C2CCN(c3nnc(-n4cccc4CNc4ccc(C)cc4)s3)CC2)cc1,6.11
6,O=C(NCCc1ccccc1)C(=O)NCC(c1ccco1)S(=O)(=O)c1ccccc1 (stereo unspecified),-6.34
7,CC(C)C(=O)Nc1nc2c(s1)CC(C(C)(C)C)CC2 (stereo unspecified),-11
8,CCOC(=O)c1c(-c2ccc(OC)cc2)oc2ccc(OCc3ccc(C(=O)OC)cc3)cc12,-11.1
9,Cc1cc(C)c(-c2n[nH]c3c2C(c2ccccc2F)N(CCO)C3=O)c(O)c1 (stereo unspecified),-9.56
10,CCNC(=O)c1cc2n(n1)CCCN(Cc1ccc(C)cc1)C2=O,2.77
11,Cc1ccc(Cn2c(CCCNC(=O)C3CCCCC3)nc3ccccc32)cc1,-11.3
12,CCCSc1nc2sc3c(c2c(=O)n1-c1cccc(Br)c1)CC(C)(C)OC3,-5.57
13,O=C(O)c1c(CNCc2cccc(F)c2)c2ccccc2n1Cc1ccccc1,-5.18
14,CCOC(=O)Cn1c(=O)n(C2CCCCC2)c2nc(-c3cccc(OC)c3)nc(C(N)=O)c21,-10.1
15,O=c1[nH]c2cc(Br)ccc2n2cccc12,-12.7
16,CC1CCCN(c2cc3c(cc2F)c(=O)c(S(=O)(=O)c2cccc(Cl)c2)cn3Cc2ccccc2)C1 (stereo unspecified),-16.9
17,Cc1cccc(Cn2c(SCc3ccc(C(=O)N4CCC(C)CC4)cc3)nc3ccncc32)c1,1.12
18,Cc1ccc(C(=O)Nc2ccc(OCc3cc(=O)n4c5c(sc4n3)CCCC5)cc2)cc1,-12.7
19,Cc1ccc(Cc2nc3ccccc3nc2SCC(=O)Nc2cccc(C(F)(F)F)c2)cc1,-14.6
20,CCOc1ccc(N(C)S(=O)(=O)c2cc(-c3cnc(C)o3)ccc2OC)cc1,-2.93
21,CCOc1ccccc1NC(=O)CCS(=O)(=O)c1cccc2nsnc12,2.29
22,CCOc1ccc(OCC)c(NC(=O)c2cc(C)nc3c2c(C)nn3-c2cccc(Cl)c2C)c1,-12.6
23,Cc1nc(N2CCOCC2)c2c(C(=O)NCc3cccc(Cl)c3)c(C)oc2n1,-10.9
24,Cc1cccc(N2CCN(C(=O)CCSCc3ccccc3F)CC2)c1C,-9.85
25,CCCCN(CC)C(=O)c1c[nH]c2ccc(S(=O)(=O)Nc3cccc(OC)c3)cc2c1=O,-12.1
26,O=[N+]([O-])c1cc(-c2nc(-c3ccccc3)no2)ccc1NCc1ccco1,-6.22

row,Compound,activation [%]
1,COc1cccc(NC(=O)c2ccc3nc(CCc4ccccc4)oc3c2)c1,-18.4
2,CC(=O)Nc1c(C)nn(-c2ccccc2)c1N1CCC(C(=O)Nc2cc(Cl)ccc2C)CC1,1.89
3,CCc1ccc2ncc3c(-c4ccc(C)cc4)nn(CC(=O)NCc4ccccc4)c3c2c1,-22.7
4,O=C(Nc1cccc(Cl)c1)c1csnn1,-15.8
5,Cc1ccc(NC(=O)CSc2nc3ccccc3c3nc(CCn4cncc4C)nn23)cc1F,-12.2
6,COc1ccc(CNC(=O)c2ccc(NC(=O)N3CC4CCCN4c4ccccc43)cc2)cc1 (stereo unspecified),-12.2
7,Cc1ccc(S(=O)(=O)NC2(C(F)(F)F)NC(=O)N(CCc3ccccc3)C2=O)cc1 (stereo unspecified),-13.9
8,O=C(NC1CC(=O)N(c2ccc(F)cc2)C1)c1ccc(S(=O)(=O)N2CCCC2)cc1 (stereo unspecified),-10.8
9,Cc1nn(C)c2c1c(C(F)(F)F)cc(=O)n2C(C)C(=O)NCc1ccc(Cl)cc1 (stereo unspecified),-22.1
10,CCOC(=O)c1nnn(CC(=O)NC(=O)Nc2ccccc2F)c1C(=O)OCC,-12.9
11,CCC(=O)Nc1cccc(C(=O)OCc2cc(=O)n3nc(CC)sc3n2)c1,-6.34
12,COc1ccccc1CN1CCC(CNC(=O)c2cnn(-c3cccc(Cl)c3)c2C2CCN(C(=O)OC(C)(C)C)CC2)CC1,-20.3
13,O=C(NC1CC(=O)N(c2ccccc2)C1)c1ccco1 (stereo unspecified),-16.5
14,Oc1c(C(c2ccccc2Cl)N2CCOCC2)sc2nc(-c3ccco3)nn12 (stereo unspecified),-10.8
15,O=C(NC1CCN(Cc2ccccc2)CC1)c1ccc(Cn2c(=O)c3ccccc3n(Cc3cccc(F)c3)c2=O)cc1,-3.67
16,CCOC(=O)c1ccccc1NC(=O)c1sc2nc(-c3ccc(F)cc3)cn2c1C,-13.4
17,COc1cc(Cl)c(NC(=O)C(NS(=O)(=O)c2cccs2)C(C)C)c(OC)c1 (stereo unspecified),-11.2
18,COc1ccc2cc(CNc3ccc(OC)c(OC)c3)c(=O)n(CC(=O)Nc3ccccc3F)c2c1,-18.6
19,Cc1cccn2c(=O)c(C(=O)NC(C)c3ccccc3)cnc12 (stereo unspecified),-3.71
20,Cc1ccc(C)c(CN2C(=O)c3ccccc3S(=O)c3ccc(C(=O)N4CCOCC4)cc32)c1 (stereo unspecified),4.19
21,Cc1cccc(CSc2nc3ccncc3n2CC(=O)N(C)C2CCCCC2)c1,-18.8
22,COc1cccc(NC(=O)CCNS(=O)(=O)c2ccc3c(c2)oc(=O)n3C)c1,-7.1
23,COc1ccc(-c2cn3nc(N4CCCC(C(=O)NCCCOC(C)C)C4)sc3n2)cc1 (stereo unspecified),-13.8
24,CCN(C(=O)c1sc2cc(OC)ccc2c1Cl)c1ccccc1,-1.23
25,Cc1cc(C)cc(OCC(=O)Nc2nc(-c3ccc(F)cc3)ns2)c1,5.22
